In PubChem BioAssay (NCI):
Compounds without any hit were thinned out: in the full panel of roughly 83,000, 20% have a hit.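 Single-dose data. Exposure time 48 hours. Values below 10 considered active.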 Values without a mark were called inactive. Active and inactive are the calls of the source.

Key:
Test in all cases: NCI-60 one-dose screen, 48 h (100 = growth as untreated, 0 = no growth, -100 = all killed)
Details in all cases: 10 µM unless noted
SR leukemia = test system: SR leukemia
OVCAR-8 ovarian = test system: OVCAR-8 ovarian
OVCAR-5 ovarian = test system: OVCAR-5 ovarian
OVCAR-4 ovarian = test system: OVCAR-4 ovarian
SK-OV-3 ovarian = test system: SK-OV-3 ovarian
IGROV1 ovarian = test system: IGROV1 ovarian
OVCAR-3 ovarian = test system: OVCAR-3 ovarian
HS 578T breast = test system: HS 578T breast
NCI/ADR-RES ovarian = test system: NCI/ADR-RES ovarian
T-47D breast = test system: T-47D breast
BT-549 breast = test system: BT-549 breast
MDA-MB-435 melanoma = test system: MDA-MB-435 melanoma
SW-620 colon = test system: SW-620 colon
MCF7 breast = test system: MCF7 breast
HCT-116 colon = test system: HCT-116 colon
HCC-2998 colon = test system: HCC-2998 colon
KM12 colon = test system: KM12 colon
RPMI-8226 leukemia = test system: RPMI-8226 leukemia

| Compound | growth (SR leukemia) | growth (OVCAR-8 ovarian) | growth (OVCAR-5 ovarian) | growth (OVCAR-4 ovarian) | growth (SK-OV-3 ovarian) | growth (IGROV1 ovarian) | growth (OVCAR-3 ovarian) | growth (HS 578T breast) | growth (NCI/ADR-RES ovarian) | growth (T-47D breast) | growth (BT-549 breast) | growth (MDA-MB-435 melanoma) | growth (SW-620 colon) | growth (MCF7 breast) | growth (HCT-116 colon) | growth (HCC-2998 colon) | growth (KM12 colon) | growth (RPMI-8226 leukemia) |
| --- | --- | --- | --- | --- | --- | --- | --- | --- | --- | --- | --- | --- | --- | --- | --- | --- | --- | --- |
| Cc1ccc(-c2csc(NC(=O)CSc3nc(-c4ccccc4)cc(=O)[nH]3)n2)cc1 | 101% | 94.2% | 95.8% | 105% | 92.4% | 77.2% | 101% | 90.6% | 93.4% | 78.1% | 114% | 106% | 96.2% | 82.9% | 98.5% | 106% | 94.8% |  |
| Cc1nnc2c(Cc3ccccc3)nc3ccccc3n12 | 94.6% | 104% | 90.7% |  | 99.1% | 121% | 94% | 104% | 87.4% | 92.4% | 91.8% | 93.2% | 97.3% | 97.9% | 93.1% | 97.8% | 97.5% | 93.2% |
| Cc1nc2sccn2c1-c1nc2sccn2c1/C=C1/C(=O)Nc2ccccc21 |  | 52.1% | 41.8% | 63.6% | 31.2% | -15.5% (active) | -30.9% (active) | 31.8% | 47.9% | 27.6% | 36% | -63.8% (active) | 9.78% (active) | 10.6% | 24.1% | 66.8% | 12.5% | 20.1% |
| COc1cc2oc(-c3cccc(C(=O)Nc4ccc(Br)cc4)c3)cc(=O)c2c(OC)c1OC |  | 40.5% | 61% | 57.6% | 69.4% | 52.3% | 76% | 65.2% | 45.7% | 36% | 45.8% | 65.6% | 94.6% | 78.1% | 45.6% | 81.9% | 46.6% | 8.6% (active) |
| COc1cc(/C(C)=C(\c2ccc(Cl)cc2)c2ccc(OCCN(C)C)cc2)ccc1F |  | 73.9% | 75.3% | 45.9% | 111% | 35.3% | 59.4% | 71.7% | 69.4% | 61.2% | 76.2% | 39.6% | 49.8% | 31.7% | 46.8% | 25.1% | 44% | 12.2% |
| O=[N+]([O-])c1ccc(N=Nc2cc(S(=O)(=O)O)c3cccc(S(=O)(=O)O)c3c2O)cc1 |  | 108% | 113% | 114% | 102% | 72.8% | 121% | 130% | 104% | 108% | 105% | 86% | 112% | 97.7% | 97.7% | 112% | 118% | 104% |
| COc1cc(C(=O)Nc2cc3c(cc2Oc2cc(C)cc(C)c2)C(=O)N(C)[C@@H](CC(=O)N(C)O)C(=O)N3)c(Br)c(OC)c1OC |  | 0.573% (active) | -18.6% (active) | -33.3% (active) | -0.559% (active) | -22.5% (active) | -35.5% (active) | -18.1% (active) | 17.9% | 1.62% (active) | -30.2% (active) | -86.2% (active) | -2.61% (active) | -14.8% (active) | -35.5% (active) | -45.6% (active) | -28.6% (active) | -26.2% (active) |
| CCCCCCCC(=O)OCC/C=C/C1OC1C1OC(=O)/C=C\C=C\C(=O)N(C(C)=O)C(=O)/C=C(/C)CCC2OC2C1OC(=O)NC(C)=O (centres undefined) |  | 85.1% | 79.5% | 97.2% | 96% | 62.7% | 61.2% | 87.5% | 78.1% | 10.8% | 92.5% | 79% | 83.1% | 20.4% | 3.69% (active) | 72.1% | 44.1% | 45.2% |
| COc1ccc(/C=C2\COc3ccc(-c4ccccc4)cc3C2=O)c(OC)c1 |  | 96.4% | 101% | 64.7% | 107% | 120% | 98.3% | 125% | 72.6% | 68.1% | 91.2% | 119% | 92.9% | 76.9% | 75.7% | 75.4% | 97.7% | 77.4% |
| Cc1cnc(C(=O)Nc2nc3ccc(S(=O)(=O)Nc4ccc(C(C)(C)C)cc4)cc3[nH]2)cn1 |  | 29.2% | 34.8% | 46.5% | 43% | 35.1% | -14.3% (active) | 4.25% (active) | 13.8% | 27.1% | 26.7% | -64.6% (active) | 18.6% | 22.4% | 14.2% | 33.3% | 22.9% | 18.6% |
| Fc1ccc2c(-c3cncn3CCc3ccccc3)c[nH]c2c1 |  | 97.7% | 92.9% | 60.7% | 97.6% | 77.4% | 85.7% | 67.3% | 95.1% | 74.4% | 105% | 93.2% | 90.8% | 86.6% | 75.7% | 102% | 97.9% | 72.7% |
| COc1cccc(-c2nc3occn3c2-c2ccnc(NCCCNS(=O)(=O)c3ccc(C(F)(F)F)cc3)n2)c1 |  | 87% | 128% | 76.4% | 81.9% | 90.5% | 100% | 98.2% | 89.2% | 39.1% | 93.4% | 76.3% | 124% | 79.8% | 83.9% | 124% | 91.5% | 79.3% |
| COc1ccc(/C=C2\Oc3cc(OCCCN4CCCCC4)ccc3C2=O)cc1OC |  | 94.4% | 95.2% | 89.4% | 113% | 93.9% | 93% | 92% | 97.1% | 97.8% | 83.9% | 100% | 85% | 85.9% | 76% | 108% | 93.6% | 90.6% |
| OC(c1cccc(C(F)(F)F)c1)c1cnccc1NC1CCCCC1 (centres undefined) |  | 86.9% | 95.3% | 74.7% | 95.9% | 76.3% | 81.1% | 80.6% | 79.1% | 49.1% | 93.5% | 86.6% | 77.6% | 71.4% | 51.1% | -11.3% (active) | 80.8% | 29.9% |
| O=C1Nc2ccc(F)cc2/C1=C\c1c(-c2ccccc2)nc2ccccn12 |  | 74.7% | 73.7% | 94.6% | 80.7% | 47.6% | 66.4% | 71.8% | 38.1% | 61.8% | 65.9% | -10.1% (active) | 49.8% | 61.3% | 63.8% | 93.3% | 45.7% | 86.5% |
| CN(CCN(C)c1ccc(C(=N)N)cc1)c1ccc(C(=N)N)cc1 |  | 107% | 90.9% | 98% | 140% | 26% | 87.9% | 108% | 104% | 163% | 86% | 90.5% | 104% | 108% | 104% | 97% | 91.3% | 46.8% |
| COc1cc(/C=C\c2cc(/C=C\c3ccc(O)c(OC)c3)n(C(=O)COc3ccccc3)n2)ccc1O |  | 3.26% (active) | 22.1% | 25.6% | -28.6% (active) | 8.43% (active) | -4.46% (active) | 22.5% | 20.4% | 12.4% | -3.68% (active) | 8.84% (active) | 7.35% (active) | 1.3% (active) | 3.68% (active) | 34.8% | 8.96% (active) | -3.54% (active) |
